Molecules are shown by their SMILES. This is part of a sample that, as a whole, favours compounds with a hit. Of some 79,000 tested, about 15% had one in any assay. A number with no mark means an inactive call. Activity calls are given as the source filed them. Rule as the data show it: active = growth inhibition above about 70%; inactive = the rest.

The nature of this experiment: NCI Yeast Anticancer Drug Screen. Data for the sgs1 mgt1 strain (AID 161).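 Also: 0% = growth of cultures given vehicle only.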 The note with it: S. cerevisiae sgs1 mgt1 strain, at 50.0 µM, stronger effect = higher value. As to the method: Growth inhibition of yeast strains with defined genetic alterations is measured as a screen for potential anti-cancer activity. Selected strains with alterations in DNA damage repair or cell cycle control were exposed to compounds and growth inhibition was measured relative to vehicle treated controls. The strain used in this assay is sgs1 mgt1
Regarding `N#Cc1n[nH]n(-c2ccccc2)c1=O`, the growth inhibition is 17.3%.

Turning to `CC(C)=CCc1c(OC(=O)c2c(C)cc(O)cc2O)cc(CO)c(CO)c1O`, the growth inhibition is 30.4%.

For the molecule `O=c1c2ccccc2nc(-c2ccccc2)n1/N=C/c1ccccc1[N+](=O)[O-]`, the growth inhibition is 26.8%.

As to `CNc1nc2c(C)ccc3[nH]c(N(C)C)nc3c-2n1`, the growth inhibition was 11.3%.

Regarding `Cc1ccc(/C=N/Nc2cnccn2)s1`, the growth inhibition is -30.9%.

Consider `NC(=O)CC1OC(=O)Cc2cc3c(c(O)c21)C(=O)c1c(O)cccc1C3=O` (stereo not given), for which the growth inhibition is 22.4%.

Regarding `NC(Cc1ccc(S(=O)(=O)O)cc1)C(=O)NC(Cc1ccc(S(=O)(=O)O)cc1)C(=O)NC(Cc1ccc(S(=O)(=O)O)cc1)C(=O)NC(Cc1ccc(S(=O)(=O)O)cc1)C(=O)O` (stereo not given), the growth inhibition was 5.2%.

As for `N/N=C(\C(=O)Nc1ccc([N+](=O)[O-])cc1)C(C1=Nc2cc([N+](=O)[O-])ccc2NC1)[N+](=O)[O-]` (stereo not given), the growth inhibition was 12.8%.

In the case of `CSc1nc(Br)nc2ncn(C3CC(Oc4ccc(C)cc4)C(COc4ccc(C)cc4)O3)c12` (stereo not given), the growth inhibition was 12.4%.

With `C=C1C2CCC3C4(C)CCCC(C)(C(=O)O)C4CCC3(C2)C1OC(=O)/C(C)=C/C` (stereo not given), the growth inhibition is -7.05%.

As for `C=C1C(=O)OC2/C=C(\CO)CC/C=C(\CO)CC(OC(=O)C(C)C)C12` (stereo not given), the growth inhibition was -16%.

`COC(=O)C(=O)C(C(=O)C(=O)Nc1nc2ccc(C)cc2s1)c1nc2ccc([N+](=O)[O-])cc2[nH]c1=O` (stereo not given): the growth inhibition was 22.1%.

On to `C=C1C(=O)OC2CC(C)C3(O)CCC(=O)C3(C)CC12` (stereo not given), for which the growth inhibition was -5.2%.

In the case of `CC(C)C1OC(N)=C(C#N)C1(C#N)C#N` (stereo not given), the growth inhibition is -7.35%.

For the molecule `Fc1ccc(Nc2nc(Cl)c3[nH]cnc3n2)cc1Cl`, the growth inhibition was 27.6%.

On to `O=C(Nc1cccc(NC(=O)C(=O)C2CCC3=C(Sc4ccccc4N3)C2=O)n1)C(=O)C1CCC2=C(Sc3ccccc3N2)C1=O` (stereo not given), for which the growth inhibition was 3%.

As to `N#CC(=S)Nc1ccc(F)cc1`, the growth inhibition was 30.7%.

For `Cc1ccc2c(/C=C/c3ccc(N(C)C)cc3)ccc(C(C)C)cc1-2`, the growth inhibition was 19.1%.

Turning to `CN1C2CCC1CC(OC(=O)C(O)c1ccccc1)C2` (stereo not given), the growth inhibition is -27.9%.

As for `CC1CC2(OC2C)C(=O)OC2CCN(C)C/C=C(/COC(=O)C1(C)O)C2=O` (stereo not given), the growth inhibition was 20.9%.

As for `COc1ccccc1-c1n[nH]c(-c2ccccc2O)n1`, the growth inhibition was 27.8%.

Turning to `C=C1CC2(C)CCC(OC(=O)C3(C)OC3C)C(C)(OC(C)=O)C2CC1=C(C)C` (stereo not given), the growth inhibition is 7.55%.

In the case of `Cc1ccc(F)cc1NC(=O)O/N=C(\Cl)C(C)C`, the growth inhibition is -5.7%.

For `CC1=CC(=O)c2ccc(C)cc2C1=O`, the growth inhibition was -6.9%.

On to `C=C(C)C(=O)OC1CC2(C)OC(=CC2=O)C(C)CC2OC(=O)C(=C)C12` (stereo not given), for which the growth inhibition was 29%.

Take `COC(=O)C(C(=O)C(=O)NC1Nc2ccc(C)cc2S1)c1nc2ccc(Cl)cc2[nH]c1=O` (stereo not given): the growth inhibition is 11.5%.

On to `C/C(=C\COc1cc(O)c2c(c1)C(=O)c1cc(C)cc(O)c1C2=O)CCC1OC1(C)C` (stereo not given), for which the growth inhibition was 4.55%.

With `Cn1cnc2c(=O)[nH]c(=O)[nH]c21`, the growth inhibition is -43.4%.

On to `CC1CC(=O)N(N(C)C)C(C#N)(C#N)C1(C#N)C#N` (stereo not given), for which the growth inhibition is 11.2%.

As to `COc1cc(C)c2c(c1C=O)Oc1c(c(C)c(O)c3c1C(O)OC3=O)OC2=O` (stereo not given), the growth inhibition is 4.85%.

`COC(=O)c1cc(C#N)[nH]c1-c1ccsc1`: the growth inhibition is -10.8%.

Consider `O=C1NC(N/N=C\C(O)C(O)C(O)C(O)CO)=N/C1=C\c1ccc(Cl)cc1` (stereo not given), for which the growth inhibition is 25.8%.

Take `O=C1c2ccccc2-c2c1c1ccccc1c(=O)n2-c1cccnc1`: the growth inhibition was 26.2%.

Consider `NC(=S)NS(=O)(=O)c1ccc(N)cc1`, for which the growth inhibition was -6%.

As for `O=C(O)CCCC(=O)Nn1c(Cc2ccc(Cl)cc2)n[nH]c1=O`, the growth inhibition was 34.5%.

For the molecule `Cc1ccc(OCC2OC(n3cnc4c(Cl)nc(Cl)nc43)CC2Oc2ccc(C)cc2)cc1` (stereo not given), the growth inhibition was 23.1%.

With `N#Cc1nc(C(F)(F)F)oc1N`, the growth inhibition is -0.95%.

With `CCCCC1C(=O)N(c2ccc(S(=O)(=O)Nc3ccccn3)cc2)N(c2ccc(O)c(C(=O)O)c2)C1=O` (stereo not given), the growth inhibition was 6.7%.

Take `COc1ccc2c(c1)N(C(C)=O)CN1C(=O)CCC21` (stereo not given): the growth inhibition is -1.25%.

Consider `CC(C)/C(Cl)=N/OC(=O)Nc1cccc(C(F)(F)F)c1`, for which the growth inhibition was 85% (active).

The values are drawn from PubChem BioAssay (NCI).
